This is a sample that favours compounds with a hit; in the whole collection about 2.7% have one here.
gsp antagonist: antagonizes gsp, the McCune-Albright syndrome mutation; gsp-mutant cells, cAMP HTRF, 30 min; Potency, µM (titrated, usually from 76.9 µM), without a hit: at the highest dose activity change, negative = inhibition, actives largely listed as inhibitors; 0.4% of 340,000 active; AID 624288; calls by dose curve; cell line not stated here;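 note: intracellular cAMP measured with PDE inhibitor Ro 20-1724 present during compound exposure; potency is the fitted concentration of half-maximal effect; % is set by controls: 0 for no effect and ±100 for the full control effect; nearly all actives have a fitted effect of over 65% in size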
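G418-selected cells were plated in DMEM/10% FBS for 16-24 h at 37C, then treated with compounds plus the PDE inhibitor […] (300 uM solution added) for 30 min at 37C. Intracellular cAMP was measured by HTRF after 30 min lysis at room temperature.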
RXFP1 agonist: agonists of human relaxin receptor RXFP1. Potency, µM (doses to about 57.5 µM), for the others: top-dose activation, actives largely listed as activators. 0.3% of 370,000 active. AID 2676. Q9HBX9. HEK293T-RXFP1 cAMP TR-FRET, 30 min; response scale: percent of porcine relaxin response, buffer zero; active = well fitted activation curve with a large enough effect; inconclusive = small, poorly fitted or top-dose-only effect; note: potency is the fitted concentration of half-maximal effect; % is set by controls: 0 for no effect and ±100 for the full control effect; nearly all actives have a fitted effect of over 60% in size
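cAMP rise read by TR-FRET after 30 min, 37C compound exposure (up to 58 uM) in RXFP1-transfected HEK293 cells with Ro 20174 present. EC50 from Hill-equation fits, with 29 nM porcine relaxin as 100% and buffer as basal.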
ClpP mod: qHTS Assay for Activators of ClpP. ATP-dependent Clp protease proteolytic subunit (Bacillus subtilis (strain 168)), P80244. purified B. subtilis ClpP, FRET peptide cleavage, 20 min. AID 651965, 2013. 1.9% of 340,000 active. Potency, µM (series often up to 57.5 µM), for the others: at the top dose activity change, negative = active; active = well fitted falling curve with a large enough effect; inconclusive = small, poorly fitted or top-dose-only effect; inactive = no such curve, though single readings can be large or run the other way; note: potency is the fitted concentration of half-maximal effect; the source files actives as falling curves though it sought activators and does not explain the sign; nearly all actives have a fitted effect of over 65% in size
Target sequence (P80244 whole entry, looked up): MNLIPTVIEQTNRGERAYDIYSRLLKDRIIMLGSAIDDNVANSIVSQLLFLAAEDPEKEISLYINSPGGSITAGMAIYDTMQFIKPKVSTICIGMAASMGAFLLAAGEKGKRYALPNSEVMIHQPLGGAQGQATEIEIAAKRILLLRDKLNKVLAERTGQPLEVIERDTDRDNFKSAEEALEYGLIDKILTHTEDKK
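Buffer: 100 mM Tris/HCl pH8, 100 mM KCl, 0.05% low protease BSA, 2.5% glycerol, 0.01% Tween-20. ClpP 10 microg/mL final; 20 min RT; delta FRET normalized to ADEP and DMSO controls.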
gsp agonist: agonists of gsp mutant (McCune-Albright syndrome) | gsp mutant cells, cAMP HTRF, 30 min | Potency, µM (doses to about 76.9 µM), without a hit: top-dose activation (cAMP increase), most hits filed as activators | 0.13% of 340,000 active | AID 624287; active = well fitted activation curve with a large enough effect; inconclusive = small, poorly fitted or top-dose-only effect, or another doubt; inactive = no such curve, though single readings can be large or run the other way; cell line not stated here;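 note: phosphodiesterase inhibitor Ro 20-1724 added with compounds to block cAMP breakdown; potency is the fitted concentration of half-maximal effect; nearly all actives have a fitted effect of over 60% in size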
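Cells stably selected in G418 were plated at 2000/well, grown 16-24 hr, then given compounds in DMSO with the PDE inhibitor […] (300 uM solution added) for 30 min at 37C; cAMP was read by HTRF.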
Akt phos inh: Akt phosphorylation inhibition; AID 651550; 0.32% of 360,000 active; activity change, % for hits at 50 µM; Neuro2A IGF-stimulated pAkt S473 HTRF, 20 min; hits give low values; in the data active = activity change below about -80%; inconclusive = mostly about -51% to -80%; note: % is set by controls: 0 for no effect and ±100 for the full control effect
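Single-point screen (50 µM final compound) in Neuro2A cells stimulated 20 min with 6 nM IGF at 37 deg C. After lysis, Ser473-phosphorylated Akt read by HTRF (ex 330 nm, em 615/665 nm) as the 665/615 ratio.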
RXFP1 antag: antagonists of human relaxin receptor RXFP1; HEK293-RXFP1, relaxin-stimulated cAMP HTRF, 30 min; hits give low values; Q9HBX9; 0.59% of 350,000 active; AID 1259400; activity change, negative = inhibition, % at 57.5 µM;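 active = activity change of -60% or lower, but not beyond a set lower limit; inconclusive = change between -60% and -40%, or beyond the set limit; inactive = change above -40%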; note: % is set by controls: 0 for no effect and ±100 for the full control effect
* hit, by the source's call; [ ] = another dose, or the depositor's remark.

`Cc1c(C(=O)OC2CCCCC2)sc2nc[nH]c(=O)c12` gave gsp antagonist -12%, RXFP1 agonist 1%, ClpP mod 28µM*, gsp agonist 3%, Akt phos inh inactive and RXFP1 antag 2.
Screening Cc1nnc(NC(=O)C2CCN(S(=O)(=O)c3cc([N+](=O)[O-])ccc3Cl)CC2)o1 returned gsp antagonist 35µM*, RXFP1 agonist -2%, ClpP mod -1%, gsp agonist -29%, Akt phos inh inactive and RXFP1 antag -2.
C[C@H](CO)N1C[C@H](C)[C@@H](CN(C)S(=O)(=O)c2cn(C)cn2)Oc2c(NS(=O)(=O)c3ccc(F)cc3)cccc2C1=O was read as gsp antagonist 7%, ClpP mod -3%, gsp agonist 23% and Akt phos inh inactive.
Screening Cn1cnc(S(=O)(=O)N2CCCC(C(=O)NCc3ccc(Cl)cc3)C2)c1 (stereo not given) returned RXFP1 agonist -1%, ClpP mod -1% and RXFP1 antag 11.
`COc1ccc(N2C(=O)c3ccccc3NC2c2ccc(OC)c(COc3ccccc3F)c2)cc1` (stereo not given) gave ClpP mod 4%.
Screening COc1cc(C(=O)NCC(=O)N2CCN(S(=O)(=O)c3ccccc3)CC2)cc(OC)c1OC returned gsp antagonist -9%, RXFP1 agonist 0%, gsp agonist -6%[15.4 µM], Akt phos inh inactive and RXFP1 antag -64*.
NC(=S)N/N=C1\CC(c2ccc3c(c2)OCCCO3)Oc2ccc(F)cc21 (stereo not given) was read as gsp antagonist -33%, RXFP1 agonist -5%, gsp agonist -14%, Akt phos inh inactive and RXFP1 antag -61*.
`S=c1[nH]cnc2scc(-c3ccccc3)c12` gave gsp antagonist -4%, RXFP1 agonist 2%, ClpP mod -1%, gsp agonist 6%, Akt phos inh inactive and RXFP1 antag -73*.
CN(Cc1ccc(C(C)(C)C)cc1)Cc1cccc2ccccc12 was read as RXFP1 antag -19.
Cc1cc(C)n(-c2ccc(OCC(=O)O)nn2)n1 was read as gsp antagonist 5%, RXFP1 agonist 1%, ClpP mod 2%, gsp agonist inconclusive, Akt phos inh inactive and RXFP1 antag 3.
O=C(CSc1nnc(Cc2ccccc2)n1-c1cccc(Cl)c1)N1CCOCC1 was read as gsp antagonist 4%, RXFP1 agonist 4%, ClpP mod 1%, gsp agonist -41%, Akt phos inh -132%* and RXFP1 antag 3.
Screening Cc1ccc(S(=O)(=O)NC2=NCN(CCOC(=O)c3ccccc3)CN2)cc1 returned gsp antagonist 3%, RXFP1 agonist 1%, ClpP mod -1%, gsp agonist -48%, Akt phos inh inactive and RXFP1 antag 4.
Cc1nc(S/C(=C/c2ccc(-c3ccc(Cl)cc3)o2)C(=O)O)n[nH]1 was read as gsp antagonist 0%, RXFP1 agonist 1%, ClpP mod -2%, gsp agonist -3% and RXFP1 antag -12.
`COC(=O)c1ccc(CSc2nnc(NC(=O)c3cc4c(s3)CCCC4)s2)cc1` gave gsp antagonist -3%, RXFP1 agonist 17%, ClpP mod -9%, gsp agonist 22%, Akt phos inh inactive and RXFP1 antag -7.
`O=S(=O)(c1ccc(Cl)cc1)c1nc(-c2ccccc2Br)oc1NCc1ccccc1` gave RXFP1 agonist 3%, ClpP mod 20µM* and RXFP1 antag -3.
Screening COc1ccc(N2CCN(S(=O)(=O)c3ccc(F)c(C(=O)Nc4ccccc4Cl)c3)CC2)cc1 returned RXFP1 agonist 0%, ClpP mod -1% and RXFP1 antag -13.
COc1ccc2nc(NC(=O)C3CCCO3)sc2c1 (stereo not given) was read as gsp antagonist -5%, RXFP1 agonist 1%, ClpP mod 0%, gsp agonist -8%, Akt phos inh inactive and RXFP1 antag 1.
Screening CCCOc1ccc(C2=NNC(c3cccs3)=Nc3ccc(OC)cc32)cc1 returned gsp antagonist -5%, RXFP1 agonist 0%, ClpP mod -2%, gsp agonist -1%, Akt phos inh -125%* and RXFP1 antag 5.
`CCCN(CCC)C(=O)C1CCN(c2cc(C)nc3c(-c4ccc(Cl)cc4)c(C)nn23)CC1` gave RXFP1 agonist 1% and ClpP mod -8%.
COCCNC(=O)CCn1c(=O)c2cc(OC)c(OC)cc2n(CC(=O)Nc2ccc(F)c(Cl)c2)c1=O was read as RXFP1 agonist -1%, ClpP mod 4% and RXFP1 antag 3.
Screening Cc1nc(N2CCN(C)CC2)c2cc(-c3ccccc3)sc2n1 returned gsp antagonist 3%, RXFP1 agonist 2%, gsp agonist -8%, Akt phos inh inactive and RXFP1 antag -8.
`CS(=O)(=O)N1CCN(c2ccccc2NC(=O)c2ccc(-c3ccc(Br)cc3)o2)CC1` gave gsp antagonist -11%, RXFP1 agonist 0%, ClpP mod 32µM*, gsp agonist 17%, Akt phos inh inactive and RXFP1 antag 22.
For CCOC(=O)c1c(C)sc(-c2c(-c3ccccc3)[nH]c3[nH]c(=O)[nH]c(=O)c23)c1O the results were RXFP1 agonist 0% and ClpP mod 2%.
CN1CCN(C(=O)Nc2cccc3ccccc23)CC1 was read as gsp antagonist -4%, RXFP1 agonist 2%, ClpP mod 16µM*, gsp agonist -9%, Akt phos inh inactive and RXFP1 antag -3.
`COc1ccc(NC(=O)c2cc(-c3ccc(OC)c(OC)c3)on2)cc1OC` gave gsp antagonist 7%, RXFP1 agonist -1%, ClpP mod 22µM*, gsp agonist -8%, Akt phos inh -88%* and RXFP1 antag 1.
Screening CC(=O)OC[C@H]1O[C@@H](Sc2cccc3cccnc23)[C@H](OC(C)=O)[C@@H](OC(C)=O)[C@@H]1OC(C)=O returned gsp antagonist 12%, RXFP1 agonist 0%, ClpP mod 14µM*, gsp agonist -2%[15.4 µM], Akt phos inh inactive and RXFP1 antag -10.
`O=C(N/N=C/c1ccccn1)c1cc(-c2ccc3ccccc3c2)n[nH]1` gave gsp antagonist -24%, RXFP1 agonist 0%, ClpP mod 22µM*, gsp agonist -4%, Akt phos inh inactive and RXFP1 antag -10.
For COc1ccc(-c2coc3c(C(=O)Nc4ccc(OC)nc4)cccc23)c(C)c1 the results were ClpP mod -27% and Akt phos inh inactive.

Screens as filed in PubChem BioAssay.
